DT40 TDP1 no CPT: qHTS for Inhibitors of human tyrosyl-DNA phosphodiesterase 1 (TDP1): qHTS in cells in absence of CPT | DT40 Tdp1-/- hTDP1 cells, no CPT, ATP luminescence, 48 h | Potency, µM (doses to about 46.2 µM), for inactives: at the top dose activity change, negative = growth inhibition, actives largely listed as inhibitors | 420,000 tested, 15% active | AID 686978, 2013; further: potency means the concentration at half of the fitted maximal effect; nearly all actives have a fitted effect of over 55% in size
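Camptothecin absent (DMSO only). Human TDP1-complemented DT40 knockout cells, 400 cells/well, 37 °C for minimum 48 hr; ATP measured via CellTiter-Glo, 30 min dark incubation, luminescence.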
Giardia killer: Giardia lamblia killing | Giardia lamblia trophozoite viability | activity change, % at 7.66 µM, hits read low | 340,000 tested, 0.15% active; in the data active means activity change below about -80%; inconclusive means between about -30% and that limit;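 further: parasites exposed to compound for two days anaerobically before the ATP read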
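Each well holds 100 Giardia trophozoites and compound. After two days (48 hrs) at 37 deg C in anaerobic conditions, ATP is quantified by luminescence.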
TDP1 cell CPT: growth inhibition of DT40 Tdp1-/-;hTDP1 cells with camptothecin (screen for TDP1 inhibitors); chicken DT40 Tdp1-/-;hTDP1 cells + 20 nM CPT, ATP luminescence, 48 h; Potency, µM (titrated, usually from 46.2 µM), for inactives: at the highest dose activity change, negative = growth inhibition, actives largely listed as inhibitors; 420,000 tested, 12% active; AID 686979; further: potency means the concentration at half of the fitted maximal effect; nearly all actives have a fitted effect of over 55% in size
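Cell growth measured by CellTiter-Glo luminescence after a minimum 48 h, 37 C compound exposure with 20 nM CPT in Tdp1-knockout DT40 cells stably expressing hTDP1, seeded 400/well; qHTS titration format.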
ELG1 repair inh: inhibitors of ELG1-dependent DNA repair in HEK293T cells | HEK293T ELG1-luciferase reporter, luminescence, 16 h; DNA damage induced by 5-fluorouridine | 330,000 tested, 2.3% active | Potency, µM (titrated, usually from 46.1 µM), inactives show top-dose activity change, negative = inhibition, hits mostly inhibitors; further: potency means the concentration at half of the fitted maximal effect; nearly all actives have a fitted effect of over 55% in size
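In this reporter screen, reduction of luminescence relative to DMSO vehicle indicated activity. Compounds and 5-fluorouridine were added together to 2,000 cells per well, incubated for 16 hr at 37 °C, then developed with ONE-Glo.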
TDP1 block: blocks human tyrosyl-DNA phosphodiesterase 1. 350,000 tested, 0.28% active. recombinant TDP1, AlphaScreen DNA substrate cleavage. Q9NUW8. Potency, µM (top dose mostly 130 µM), for the others: at the top dose activity change, negative = inhibition, actives largely listed as inhibitors; further: potency means the concentration at half of the fitted maximal effect; nearly all actives have a fitted effect of over 40% in size
Target sequence (Q9NUW8 whole entry, looked up): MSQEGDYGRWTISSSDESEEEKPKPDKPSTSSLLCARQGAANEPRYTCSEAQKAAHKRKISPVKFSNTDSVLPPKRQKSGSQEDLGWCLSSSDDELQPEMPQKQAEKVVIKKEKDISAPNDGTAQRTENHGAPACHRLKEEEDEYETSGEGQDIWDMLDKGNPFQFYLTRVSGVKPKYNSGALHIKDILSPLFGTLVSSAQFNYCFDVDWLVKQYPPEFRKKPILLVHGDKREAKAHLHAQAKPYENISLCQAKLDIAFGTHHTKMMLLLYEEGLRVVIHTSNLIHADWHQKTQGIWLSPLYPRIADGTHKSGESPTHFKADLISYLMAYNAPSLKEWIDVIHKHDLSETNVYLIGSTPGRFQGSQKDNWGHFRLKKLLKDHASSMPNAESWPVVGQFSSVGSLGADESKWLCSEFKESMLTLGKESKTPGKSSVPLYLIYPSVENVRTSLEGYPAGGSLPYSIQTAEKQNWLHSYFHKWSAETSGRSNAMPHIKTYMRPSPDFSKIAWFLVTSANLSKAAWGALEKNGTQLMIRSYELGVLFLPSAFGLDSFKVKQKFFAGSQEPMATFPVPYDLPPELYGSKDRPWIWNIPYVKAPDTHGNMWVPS
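Recombinant human Tdp1 (E. coli-expressed, 1 nM final) preincubated with compounds 15 min at room temperature, then 5'-biotin/3'-phosphotyrosine-FITC DNA substrate (15 nM final) added for 5 min. AlphaScreen beads (10 ug/ml final) added 10 min; cleavage lowers signal.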
IL-1B inflam inh: inflammasome signaling inhibition, IL-1 beta readout; THP-1 LPS/ATP IL-1B secretion, AlphaLISA, 16 h; hits give low values; activity change, % at 57.5 µM; 360,000 tested, 4.7% active; in the data active means activity change below about -50%; inconclusive means mostly about -30% to -49%
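THP-1 cells pretreated 1 hr with compounds (up to 57.5 uM final), then stimulated with LPS (250 ng/mL final) plus ATP (1.25 mM final); secreted IL-1B measured by AlphaLISA after 16 hr, decreased signal indicating inhibition.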
* marks the source's active call; other numbers are inactive results; ? = inconclusive; nt = no result shown; [ ] = dose if it differs, or a comment. Compounds with a hit are over-represented: about 19% of the library has one in this group of screens. Unless noted, the call rests on the fitted dose curve; in most records, active means well fitted curve in the direction sought with a large enough effect; inconclusive means small, poorly fitted or top-dose-only effect, or another doubt; inactive means no such curve, though single readings can be large; an effect the other way counts as inactive or inconclusive. On the % scale 0 is the no-effect control and ±100 the full control effect.

SMILES	DT40 TDP1 no CPT	Giardia killer	TDP1 cell CPT	ELG1 repair inh	TDP1 block	IL-1B inflam inh
Cc1ccc(CNC(=O)CCCn2c(=O)c3ccccc3n(Cc3ccccc3C)c2=O)cc1	?	nt	?	nt	5.0%	nt
CCOc1ccc(CNS(=O)(=O)c2ccc3c(c2)CC(C)N3C(C)=O)cc1OC (centres undefined)	11.6µM*	nt	13µM*	nt	1.2%	nt
CCOc1ccc(-c2cc3nc(C4CCN(C(=O)OC(C)(C)C)CC4)c(C(=O)Nc4ccc(C)c(F)c4)cn3n2)cc1	7.31µM*	nt	9.2µM*	nt	-1.3%	nt
Cc1ccc(S(=O)(=O)C2(C(=O)NCc3ccc4c(c3)OCO4)CC2)cc1	18.4µM*	24.9	?	?	2.2%	17.1
CC1(C)C/C(=N\NC(=S)Nc2ccccc2F)c2cc(O)ccc2O1	4.11µM*	9.1	?	-17.8%	11.8%	-78.6*
Cc1onc(-c2ccccc2)c1C(=O)NC(=S)NNC(=O)c1ccc(O)cc1	13µM*	-4.6	?	-14.9%	8.0%	61.3
COC(=O)c1ccc(C(NC(=O)OCc2ccccc2)/C(F)=C/[C@@H](C)C(=O)NCc2cc(F)cc(F)c2)cc1 (some centres undefined)	nt	nt	nt	nt	6.9%	nt
Cn1ncc(Cl)c1C(=O)Nc1ccncc1	-10.8%	-7.7	-3.1%	-12.9%	2.5%	?
C=CCc1c(C)nc(C)nc1N/N=C/c1ccc([N+](=O)[O-])cc1	16.4µM*	4.7	?	?	5.6%	36.8
N[C@@H](Cc1ccc(O)cc1)C(=O)NO	8.5%	nt	10.7%	nt	nt	nt
COC(=O)c1ccc(OS(=O)(=O)c2ccc(NC(C)=O)cc2)cc1	?	7.1	11.6µM*	-10.2%	0.0%	-7.1
CC[C@]12c3[nH]c4ccc(Cl)cc4c3CCN1C(=O)[C@@H](CC(=O)NCC13CC4CC(CC(C4)C1)C3)C[C@@H]2C(=O)N1CCN(C(=O)c2ccco2)CC1	13µM*	32.6	?	20.6µM*	6.2%[56.1 µM]	-26.1
CCN(Cc1ccccc1)C(=O)c1oc2ccc(S(=O)(=O)N3CCOCC3)cc2c1C	-26.2%	29.5	?	?	0.9%	-52.8*
CC(=O)Nc1ccc(-c2ccnc3c2CC(C)(C(=O)Nc2cccc(C(F)(F)F)c2)O3)cc1 (centres undefined)	?	nt	14.6µM*	nt	nt	-62.0*
CC(=O)c1ccc(NC(=O)COc2ccccc2-c2nc(-c3ccc(C)cc3)no2)cc1	-4.5%	nt	12.5%	nt	5.7%	nt
CCOCCCn1c(=N)c(C(=O)NCc2ccccc2)cc2c(=O)n3ccccc3nc21	?	nt	-19.1%	nt	nt	nt
CC(Cc1ccco1)NC(=O)c1ccc(C(F)(F)F)cc1 (centres undefined)	-20.0%	?	-0.5%	?	2.8%	?
COc1ccc(CNC(=O)C2(C)Cc3c(-c4ccccc4)ccnc3O2)cc1OC (centres undefined)	?	nt	?	nt	nt	23.3
COCCNC(=O)COc1cccc2c1OC(C)(C)C2	-0.1%	-3.4	2.3%	4.1%	6.9%	1.7
CC(C)C(=O)N[C@H]1CCC2C3CC=C4C[C@@H](O)CC[C@]4(C)C3CC[C@@]21C (some centres undefined)	?	-16.6	-29.3%	-16.2%	0.2%	61.8
C=CCNC(=S)N/N=C1\CCS(=O)(=O)c2ccccc21	-4.0%	0.5	0.0%	?	nt	19.7
CC1(c2ccc(Cl)cc2Cl)OCC(Cn2ccnc2)O1 (centres undefined)	23.1µM*	-1.9	20.6µM*	?	-1.0%	4.4
CC1CCCC(NC(=O)C2N(CCCN3CCCC3)C(=O)C3C(C(=O)Nc4cccc(Cl)c4)C4C=CC32O4)C1C (centres undefined)	?	3.9	-2.5%	10.8%	4.1%	-57.3*
Cc1ccccc1C1(CC(=O)N2CC3(C)CC2CC(C)(C)C3)CC(=O)N(Cc2cccnc2)C1=O (centres undefined)	20.6µM*	nt	-13.6%[9.04 µM]	nt	nt	nt
C/C=C/c1ccc(OCC(=O)Nc2ccncc2)c(OC)c1	?	-8.5	18.4µM*	5.2%	nt	-9.9
SMILES	DT40 TDP1 no CPT	Giardia killer	TDP1 cell CPT	ELG1 repair inh	TDP1 block	IL-1B inflam inh
CCOc1cc(/C=C\[N+](=O)[O-])ccc1OCC(=O)Nc1ccccc1C	0.581µM*	-6.6	0.92µM*	?	-2.0%	-21.2
Cc1ccc(C)c(CN2C(=O)c3ccccc3S(=O)(=O)c3ccc(C(=O)N4CCc5ccccc54)cc32)c1	5.8µM*	nt	5.8µM*	nt	2.3%	nt
C(=C\c1ccccc1)/CN1CCN(C(c2cc3ccccc3o2)c2nnnn2Cc2ccccc2)CC1 (centres undefined)	16.4µM*	nt	?	nt	nt	1.8
Cc1ccc(Nc2nc3nonc3[nH]c2=O)cc1Cl	25.9µM*	7.7	16.4µM*	?	4.6%	-17.1
O=C(COC(=O)c1ccc(O)cc1)Nc1cc(S(=O)(=O)N2CCOCC2)ccc1Cl	-29.3%	-16.3	-23.4%	?	2.3%	-14.9
CCN1CCN(c2ncnc3c2cnn3-c2cccc(C)c2)CC1	?	nt	23.1µM*	nt	0.0%	nt
Cn1c(-c2ccc(F)cc2)cnc1SCC(=O)N1CCCCC1	-18.0%	5.9	-23.8%	?	1.0%	-6.2
COc1ccccc1N(C)S(=O)(=O)c1ccc(C(=O)Nc2cccc(S(=O)(=O)N3CCOCC3)c2)cc1	10.3µM*	21.2	?	nt	nt	-8.9
COc1cc2cc(CN(CCN3CCOCC3)C(=O)Nc3ccc(F)cc3)c(=O)[nH]c2cc1OC	-13.0%	-2.6	-6.3%	?	-3.0%	-11.9
COc1ccc(OC)c(NC(=O)CCC(=O)Oc2ccc(C)cc2)c1	-17.0%	10.2	-12.0%	-3.4%	nt	-2.0
C=CCSc1nc2c(N)ncnc2n1C1OC(CO)C(O)C1O (centres undefined)	-12.8%	nt	5.3%	nt	nt	-11.6
COc1ccc(-c2csc(C(O)c3cccc(OC)c3)n2)cc1 (centres undefined)	?	nt	11.6µM*	nt	nt	10.5
COCCCn1c(=O)c2sccc2n2c(CCCC(=O)Nc3cccc(OC)c3)nnc12	?	nt	-28.1%	nt	7.7%	nt
O=C1[C@H]2[C@@H](c3ccc(F)cc3)N3C(=O)N(c4ccc(Br)cc4)C(=O)[C@@]3(Cc3ccccc3)[C@H]2C(=O)N1C1CCCCC1	?	-8.2	?	-10.7%	nt	-11.3

Assay outcomes: PubChem, National Center for Advancing Translational Sciences (NCATS)
